# Screening data (PubChem BioAssay)
# Rows were chosen to be rich in hits. Some 6.7% of all compounds tested hit in one or more screens of this group.
# T cruzi growth-1 = inhibitors of T. cruzi proliferation | inhibition, % at 8.34 µM | AID 624255 | T. cruzi beta-gal in NIH3T3, GalScreen luminescence, 90 h | hit rate 5.9% among 77,000;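 active = mean inhibition above about 93%, with at least 55% of replicates each passing it, limit read from the data, passing the limit was not always enough; inconclusive = only one of those two conditions holds; inactive = neither condition holds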
# C diff HTS = blocks growth of Clostridium difficile; Clostridium difficile clinical isolate growth, OD600, 24 h; active compounds read low; hit rate 0.25% among 86,000; AID 1259249; growth activity, negative = inhibition, % at 16 µg/mL (by protocol);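 active = mean growth activity at or below -80% and every replicate also at or below -80%; inconclusive = mean at or below -80% but some replicate above -80%; inactive = mean growth activity above -80%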
# Pf Dd2 growth = inhibitors of Plasmodium falciparum Dd2 growth | hit rate 2.3% among 94,000 | P. falciparum Dd2 growth, SYBR Green, 72 h; active compounds read low | activity change, % at 10 µM; in the data active = activity change below about -80%; inconclusive = no clear call, values can overlap the other calls
# T cruzi growth-2 = inhibitors of T. cruzi proliferation; T. cruzi beta-gal in NIH3T3, GalScreen luminescence, 90 h; hit rate 72% among 5,600; inhibition, % at 8.35 µM; shares compounds with T cruzi growth-1;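 active = mean replicate inhibition above about 95% and at least 55% of replicates individually reaching it, limit read from the data; inconclusive = only one of the two criteria is met; inactive = neither criterion is met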
# T cruzi growth-3 = inhibitors of T. cruzi proliferation; T. cruzi beta-gal in NIH3T3, GalScreen luminescence, 90 h; hit rate 21% among 5,600; inhibition, % at 2.09 µM; shares compounds with T cruzi growth-1;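 active = mean inhibition above about 95%, with at least 55% of replicates also reaching it, limit read from the data; inconclusive = meets just one of the two conditions; inactive = meets neither condition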
# 3T3 cytotox = kills mouse NIH/3T3 fibroblasts | shares compounds with T cruzi growth-1 | NIH/3T3 viability, CellTiter-Glo ATP luminescence, 90 h | cytotoxicity (signal decrease), % at 8.35 µM | hit rate 14% among 5,600 | AID 651742;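 active = mean signal decrease across replicates above about 35% based on untreated-well scatter, with enough replicates individually passing, limit read from the data; inconclusive = no rule stated though some were filed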
# 3T3 cytotox 2 = NIH/3T3 (mouse) viability loss; shares compounds with T cruzi growth-1; NIH/3T3 viability, CellTiter-Glo ATP luminescence, 90 h; inhibition, % at 24.9 µM; hit rate 56% among 5,600; AID 651744;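 active = mean loss of cell viability signal at or above a set limit, and enough replicates individually reaching it; inconclusive = meets only the mean limit or only the replicate share; inactive = meets neither condition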
# Numbers stand for hits; 0 = inactive; ? = inconclusive; - = not tested or not shown.
SMILES,T cruzi growth-1,C diff HTS,Pf Dd2 growth,T cruzi growth-2,T cruzi growth-3,3T3 cytotox,3T3 cytotox 2
C[C@@H]1CN([C@@H](C)CO)C(=O)c2cccc(NC(=O)NC3CCCCC3)c2O[C@@H]1CN(C)Cc1ccccc1,0,0,0,-,-,-,-
COc1ccc(-c2ccc3c(c2)O[C@H](CN(C)Cc2cccnc2)[C@H](C)CN([C@@H](C)CO)S3(=O)=O)cc1,-,0,0,-,-,-,-
C[C@@H]1CN([C@@H](C)CO)S(=O)(=O)c2ccc(-c3ccc(F)cc3)cc2O[C@@H]1CN(C)C(=O)Nc1ccccc1F,98.0,0,0,102.5,0,0,0
CCCC#Cc1ccc2c(c1)O[C@H](CN(C)Cc1cccnc1)[C@H](C)CN([C@@H](C)CO)S2(=O)=O,109,0,0,99,0,54,?
C/C=C/c1ccccc1[C@@H]1[C@@H](C#N)N(C(=O)c2cccnc2)[C@@H]1CO,-,0,0,-,-,-,-
C[C@@H]1CCCCO[C@@H](CN(C)C(=O)NC2CCCCC2)[C@@H](C)CN([C@H](C)CO)C(=O)c2cc(NC(=O)Nc3ccc(C(F)(F)F)cc3)ccc2O1,0,0,0,-,-,-,-
Cc1ccc(S(=O)(=O)N(C)C[C@@H]2OCCCC[C@H](C)Oc3ccc(NC(=O)c4ccccc4)cc3C(=O)N([C@H](C)CO)C[C@H]2C)cc1,101.0,-,-81.0,99.0,0,0,48.9
C[C@H](CO)N1C[C@H](C)[C@@H](CN(C)C(=O)Nc2ccc(F)cc2)OCCCC[C@H](C)Oc2ccc(NC(=O)NC3CCCCC3)cc2C1=O,?,0,0,108.9,0,0,0
C[C@H](CO)N1C[C@H](C)[C@H](CN(C)S(=O)(=O)c2ccc(Cl)cc2)OCc2cnnn2CCCC1=O,?,0,0,0,0,0,0
CCCNC(=O)N1[C@@H](C#N)[C@H](c2ccc(C#Cc3cccc(F)c3)cc2)[C@@H]1CO,?,0,0,99.0,0,0,?
CC(C)NC(=O)N(C)C[C@H]1Oc2ccc(NC(=O)Cc3ccccc3)cc2C(=O)N([C@@H](C)CO)C[C@@H]1C,-,0,0,-,-,-,-
COc1cccc(-c2ccc3c(c2)O[C@H](CN(C)Cc2cccnc2)[C@@H](C)CN([C@@H](C)CO)S3(=O)=O)c1,119,0,0,105,106,?,60
CC(C)CC#Cc1ccc2c(c1)O[C@H](CN(C)C(=O)c1cccnc1)[C@@H](C)CN([C@@H](C)CO)S2(=O)=O,0,0,0,-,-,-,-
CC(C)NC(=O)N1Cc2cc(C(=O)NC3CCCCC3)nc(-c3cccc(-c4cccnc4)c3)c2[C@H]1CCO,-,0,0,-,-,-,-
C[C@@H]1CN([C@@H](C)CO)S(=O)(=O)c2ccc(C#CC3CC3)cc2O[C@H]1CN(C)C(=O)Cc1ccncc1,0,0,0,-,-,-,-
C[C@H](CO)N1C[C@H](C)[C@H](CN(C)C(=O)Nc2ccc(F)cc2)OCCCC[C@H](C)Oc2ccc(NC(=O)NC3CCCCC3)cc2C1=O,102.4,0,0,106.3,0,0,0
CNC[C@@H]1OCCCC[C@@H](C)Oc2ccc(NC(=O)c3ccncc3)cc2C(=O)N([C@H](C)CO)C[C@@H]1C,0,0,0,-,-,-,-
CCCC#Cc1ccc([C@@H]2[C@H](CO)N3CCCCN(Cc4cccnc4)C[C@@H]23)cc1,103,0,0,105,0,0,104
COCC(=O)Nc1ccc2c(c1)[C@H]1C[C@@H](CC(=O)N3CCc4ccccc4C3)O[C@H](CO)[C@H]1O2,0,0,0,-,-,-,-
Cn1cnc(CCNC(=O)C[C@@H]2CC[C@H]3[C@@H](COC[C@@H](O)CN3C(=O)C3CC3)O2)c1,104,0,0,102,0,0,0
O=C(C[C@H]1CC[C@@H]2[C@H](COC[C@H](O)CN2Cc2ccc3c(c2)OCO3)O1)N1CCOCC1,0,-,0,-,-,-,-
N#C[C@@H]1[C@@H](c2ccc(C3=CCCC3)cc2)[C@H](CO)N1C(=O)c1cccc(F)c1,0,0,0,-,-,-,-
c1ccc(CN2C[C@@H]3N[C@H](C2)C3c2ccc(-c3ccccc3)cc2)cc1 (stereo partly specified),-,0,0,-,-,-,-
C[C@@H]1CCCCO[C@@H](CN(C)C(=O)NC2CCCCC2)[C@@H](C)CN([C@@H](C)CO)C(=O)c2cc(NS(=O)(=O)c3ccc(F)cc3)ccc2O1,0,0,0,-,-,-,-
CO[C@@H]1CN(C)C(=O)c2ccc(NC(=O)C3CCC3)cc2OC[C@H](C)N(Cc2ccc(F)cc2)C[C@@H]1C,0,-,-,-,-,-,-
SMILES,T cruzi growth-1,C diff HTS,Pf Dd2 growth,T cruzi growth-2,T cruzi growth-3,3T3 cytotox,3T3 cytotox 2
C[C@H]1CN([C@@H](C)CO)S(=O)(=O)c2ccc(-c3ccncc3)cc2O[C@@H]1CN(C)S(=O)(=O)c1ccccc1F,-,0,0,-,-,-,-
C[C@@H]1CCCCO[C@@H](CN(C)Cc2ccc3c(c2)OCO3)[C@H](C)CN([C@@H](C)CO)C(=O)c2cc(NC(=O)c3ccncc3)ccc2O1,0,0,0,-,-,-,-
C[C@@H]1CN([C@H](C)CO)C(=O)c2cc(C#CC3CCCCC3)cnc2O[C@@H]1CN(C)S(=O)(=O)c1ccccc1,?,0,0,105.8,0,0,91.1
O=C(C[C@H]1C=C[C@@H](NC(=O)C2CCOCC2)[C@H](CO)O1)Nc1ccccc1,-,0,0,-,-,-,-
C[C@H]1CCCCO[C@@H](CN(C)C(=O)Nc2ccc(C(F)(F)F)cc2)[C@@H](C)CN([C@@H](C)CO)C(=O)c2cc(NC(=O)NC3CCCCC3)ccc2O1,123,0,0,101,113,0,0
CC(C)NC(=O)N1CCCCN2[C@@H](CO)[C@H](c3ccc(C#Cc4ccccc4)cc3)[C@@H]2C1,105.6,0,0,107.9,0,0,104.8
CC(C)C#Cc1ccc2c(c1)O[C@@H](CN(C)Cc1ccccn1)[C@@H](C)CN([C@H](C)CO)S2(=O)=O,0,0,0,-,-,-,-
COCC#Cc1ccc([C@H]2[C@@H](CO)N3CCCCN(Cc4cncnc4)C[C@@H]23)cc1,108,0,0,0,0,0,0
Cc1ccc(S(=O)(=O)N(C)C[C@@H]2Oc3c(NS(=O)(=O)c4ccc(Cl)cc4)cccc3C(=O)N([C@H](C)CO)C[C@@H]2C)cc1,0,0,0,-,-,-,-
C[C@H](CO)N1C[C@H](C)[C@@H](CN(C)S(=O)(=O)c2cccc(F)c2)Oc2ncc(C#CC3CCCCC3)cc2C1=O,-,0,0,-,-,-,-
CCCC(=O)Nc1ccc2c(c1)OC[C@H](C)N(Cc1cncnc1)C[C@H](C)[C@@H](OC)CN(C)C2=O,-,0,0,-,-,-,-
CO[C@H]1CN(C)C(=O)c2ccc(NC(C)=O)cc2OC[C@@H](C)N(Cc2ccncc2)C[C@H]1C,0,0,0,-,-,-,-
COCC(=O)N(C)C[C@H]1Oc2ncc(-c3ccccc3C)cc2C(=O)N([C@H](C)CO)C[C@@H]1C,0,0,0,-,-,-,-
O=C1CN(Cc2ccccc2)C[C@@H]2[C@H](c3ccc(-c4ccccc4)cc3)[C@H](CO)N12,-,0,0,-,-,-,-
COCC(=O)Nc1ccc2c(c1)OC[C@H](C)N(C(=O)c1cnccn1)C[C@H](C)[C@@H](OC)CN(C)C2=O,-,0,0,-,-,-,-
